Assay results from PubChem BioAssay (NCI).
Compounds without any hit were thinned out: in the full panel of roughly 83,000, 20% have a hit.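 Percent growth is the endpoint: 0 to 100 indicates growth inhibition (40 means 60% inhibition), 0 means no net growth, and negative values indicate cell death.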 Unmarked numbers belong to inactive results. Active and inactive are the calls of the source. The calls were made as follows: active = growth percent below 10; inactive = the rest.

Each compound was assayed on BT-549 breast (assay: NCI-60 one-dose screen, 48 h (100 = growth as untreated, 0 = no growth, -100 = all killed)). Conditions: 10 µM unless noted.

SMILES	growth
CCc1ccc(C(=Nc2ccc(N(C)C(=O)CN3CCN(C)CC3)cc2)c2c(O)[nH]c3ccc(C(=O)OC)cc23)cc1	-87.9% (active)
Cc1ccc(C(C)C)c(OCc2ccc(C(=O)N/N=C/c3cccc(O)c3O)cc2)c1	36.2%
C/C(=N\Nc1ccc(Cl)cn1)c1ccc2ccccc2n1	21.6%
CCOC(=O)c1ccc2n1CCCc1cnc(NC(C)=O)nc1-2	104%
COC(=O)c1ccc2[nH]c(O)c(C(=Nc3ccc(N(C)C(=O)CN4CCN(C)CC4)cc3)c3ccc(C)cc3)c2c1	-39.5% (active)

Each compound was assayed on MDA-MB-435 melanoma in the same assay as above. Conditions: 10 µM unless noted.

SMILES	growth
Brc1ccc(-c2nc3ccccc3s2)cc1	105%
c1cc[c]([Bi]([c]2ccccc2)[c]2ccccc2)cc1	90.4%
O=C1/C(=N\c2cc(=O)[nH]n2S(=O)(=O)c2ccccc2)Nc2ccccc21	108%
COc1ccc(/C=C/C(=O)/C=C/c2cc3ccccc3[nH]c2=O)cc1	13.6%
CCC(C)C1NC(=O)C(CC(C)C)NC(=O)C(C)NC(=O)C(C(C)C)NC(=O)C(CCCCN)NC(=O)C(CC(C)C)NC(=O)C(C(C)C)NC(=O)[C@H](C)NC(=O)C(C(C)CC)NC(=O)C(CCCN=C(N)N)NC(=O)C(CCCCN)NC(=O)C(CCCN=C(N)N)NC(=O)C(CCCCN)NC(=O)C([C@H](C)CC)NC(=O)C(CCCCN)NC1=O (stereo partly specified)	11.2%
COc1ccc(-c2nc(SCC(C)C)nc(Nc3ccc(C(=O)O)cc3)c2C#N)cc1	99.5%
Nc1nc2c(c3cnccc13)C(c1cccc(Cl)c1)Cc1cnccc1-2 (stereo unspecified)	-22.9% (active)
Oc1ccccc1\C=N/N=C/C=C/c1ccccc1	105%
COC(=O)c1ccc2[nH]c(O)c(C(=Nc3ccc(N(C)C(=O)CN4CCN(C)CC4)cc3)c3ccc(N)cc3)c2c1	90.6%
CC(C)OC(=O)c1ccc2n1CCCc1cnc(Nc3ccccc3)nc1-2	42.7%
CC(=O)Nc1ccc(C(=O)/C=C/c2ccc(N(C)C)cc2)cc1	98.1%
CCOC(=O)C1=C(c2ccccc2)NC(=O)NC1CN1C(=O)c2ccccc2C1=O (stereo unspecified)	114%
CC/C(=N\Nc1nc2ccccc2n1C)c1ccccn1	18.9%
CCCCCCC(C)N(CC(C)(C)O)C(=O)c1ccc([N+](=O)[O-])cc1 (stereo unspecified)	104%
O=C1C(=O)c2ccccc2C(O)=C1CCCc1ccc(Oc2ccccc2)cc1	45.4%
C=C[C@]1(C)C=C2C(=O)[C@@]3(O)OC[C@@]4(CCCC(C)(C)C43O)C2(O)C(O)C1 (stereo partly specified)	60.2%

SMILES	growth
C/C(=N\Nc1cccc(Cl)n1)c1ccccn1	31.3%
CC(=O)c1ccc2c(c1)c1ccccc1n2C	99.3%
CCCCN(CCCC)CCCNc1c2c(nc3ccc(Cl)cc13)CCCC2	103%
COc1ccc(Cn2cc3c(c2)-c2oncc2CC3)cc1OC	-46.2% (active)
C/C(=N\Nc1ccc(Cl)cn1)c1ccccn1	26.4%
NC(=O)c1c(Nc2ccccc2)nn2cc(-c3nc4ccccc4s3)c(N)nc12	102%
COC(=O)c1ccc2[nH]c(O)c(C(=Nc3ccc(N(C)C(=O)CN4CCN(C)CC4)cc3)c3cccc(OC)c3)c2c1	31.8%
Cc1nc2c(nnn2-c2ccccc2)c2nc(-c3ccc(Cl)cc3)oc(=O)c12	106%
Clc1ccc(N/N=C(/c2ccccc2)c2ccccn2)nc1	57.3%
COc1ccc(-c2nnc(SCC(=O)Nc3ccc(C(=O)/C=C/c4cc(OC)c(OC)c(OC)c4)cc3)n2-c2ccccc2)cc1OC	-16.1% [100 µM] (active)
CCc1ccc(C(=Nc2ccc(N(C)C(=O)CN3CCN(C)CC3)cc2)c2c(O)[nH]c3ccc(C(=O)OC)cc23)cc1	-20.5% (active)
Cc1ccc(C(C)C)c(OCc2ccc(C(=O)N/N=C/c3cccc(O)c3O)cc2)c1	55.9%
C/C(=N\Nc1ccc(Cl)cn1)c1ccc2ccccc2n1	31.9%
CCOC(=O)c1ccc2n1CCCc1cnc(NC(C)=O)nc1-2	102%
COC(=O)c1ccc2[nH]c(O)c(C(=Nc3ccc(N(C)C(=O)CN4CCN(C)CC4)cc3)c3ccc(C)cc3)c2c1	10.3%
